Experimental data reported in PubChem BioAssay (NCI).
The panel holds about 83,000 compounds, 20% with a hit somewhere; the sample as a whole holds those more often.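 Interpretation: 100, growth as untreated; towards 0, rising growth inhibition; 0, no net growth; 0 to -100, cell death. Compounds scoring below 10 were considered active.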

Experiments:
Assay in all cases: NCI-60 one-dose screen, 48 h (100 = growth as untreated, 0 = no growth, -100 = all killed)
Settings in all cases: 10 µM unless noted
NCI-H23 lung = tested on: NCI-H23 lung
NCI-H226 lung = tested on: NCI-H226 lung
NCI-H322M lung = tested on: NCI-H322M lung
HOP-62 NSCLC = tested on: HOP-62 NSCLC
NCI-H460 lung = tested on: NCI-H460 lung
HOP-92 NSCLC = tested on: HOP-92 NSCLC
NCI-H522 lung = tested on: NCI-H522 lung
A549/ATCC NSCLC = tested on: A549/ATCC NSCLC
786-0 renal = tested on: 786-0 renal
COLO 205 colon = tested on: COLO 205 colon
DU-145 prostate = tested on: DU-145 prostate
K-562 leukemia = tested on: K-562 leukemia
MALME-3M melanoma = tested on: MALME-3M melanoma
MDA-MB-231 breast = tested on: MDA-MB-231 breast
RXF 393 renal = tested on: RXF 393 renal
SF-268 CNS = tested on: SF-268 CNS
SF-295 CNS = tested on: SF-295 CNS
SF-539 CNS = tested on: SF-539 CNS
UACC-257 melanoma = tested on: UACC-257 melanoma
M14 melanoma = tested on: M14 melanoma

Measured: growth

O=C(O)Cc1cccc2ccccc12
inactive: NCI-H23 lung 121% | NCI-H226 lung 117% | NCI-H322M lung 105% | HOP-62 NSCLC 106% | NCI-H460 lung 109% | HOP-92 NSCLC 103% | NCI-H522 lung 95.7% | A549/ATCC NSCLC 99.8% | 786-0 renal 111% | COLO 205 colon 113% | DU-145 prostate 115% | K-562 leukemia 96.4% | MALME-3M melanoma 116% | MDA-MB-231 breast 123% | RXF 393 renal 117% | SF-268 CNS 109% | SF-295 CNS 110% | SF-539 CNS 108% | UACC-257 melanoma 90.4% | M14 melanoma 103%

CC1(c2ccccc2)CO1 (stereo not given)
inactive: NCI-H23 lung 108% | NCI-H226 lung 109% | NCI-H322M lung 125% | HOP-62 NSCLC 97.2% | NCI-H460 lung 115% | HOP-92 NSCLC 95.7% | NCI-H522 lung 99.2% | A549/ATCC NSCLC 103% | 786-0 renal 102% | COLO 205 colon 114% | DU-145 prostate 111% | K-562 leukemia 106% | MALME-3M melanoma 118% | MDA-MB-231 breast 108% | RXF 393 renal 120% | SF-268 CNS 107% | SF-295 CNS 110% | SF-539 CNS 102% | UACC-257 melanoma 102% | M14 melanoma 108%

CC(C)OCC(CCl)OC(=O)Nc1ccccc1 (stereo not given)
inactive: NCI-H23 lung 93% | NCI-H226 lung 100% | NCI-H322M lung 99.4% | HOP-62 NSCLC 104% | NCI-H460 lung 105% | HOP-92 NSCLC 89.5% | NCI-H522 lung 98.4% | A549/ATCC NSCLC 102% | 786-0 renal 100% | COLO 205 colon 111% | DU-145 prostate 106% | K-562 leukemia 103% | MALME-3M melanoma 92.7% | MDA-MB-231 breast 94.8% | RXF 393 renal 113% | SF-268 CNS 101% | SF-295 CNS 108% | SF-539 CNS 98.1% | UACC-257 melanoma 102% | M14 melanoma 107%

CC(=O)Oc1c(Cl)cccc1-c1ccccc1
inactive: NCI-H23 lung 111% | NCI-H226 lung 98.9% | NCI-H322M lung 92.7% | HOP-62 NSCLC 103% | NCI-H460 lung 102% | HOP-92 NSCLC 94.8% | NCI-H522 lung 94.3% | A549/ATCC NSCLC 89.9% | 786-0 renal 104% | COLO 205 colon 111% | DU-145 prostate 104% | K-562 leukemia 101% | MALME-3M melanoma 111% | MDA-MB-231 breast 98.4% | RXF 393 renal 110% | SF-268 CNS 95.1% | SF-295 CNS 103% | SF-539 CNS 104% | UACC-257 melanoma 87.6% | M14 melanoma 108%

Cc1ccc(N)c(S(=O)(=O)O)c1
inactive: NCI-H23 lung 98.6% | NCI-H226 lung 103% | NCI-H322M lung 93.8% | HOP-62 NSCLC 85.8% | NCI-H460 lung 104% | HOP-92 NSCLC 112% | NCI-H522 lung 156% | A549/ATCC NSCLC 125% | 786-0 renal 101% | COLO 205 colon 106% | DU-145 prostate 125% | K-562 leukemia 45.1% | MALME-3M melanoma 129% | MDA-MB-231 breast 109% | RXF 393 renal 108% | SF-268 CNS 115% | SF-295 CNS 116% | SF-539 CNS 98.2% | UACC-257 melanoma 101% | M14 melanoma 101%

O=C(O)Cc1ccccn1
inactive: NCI-H23 lung 102% | NCI-H226 lung 102% | NCI-H322M lung 102% | HOP-62 NSCLC 109% | NCI-H460 lung 108% | HOP-92 NSCLC 99.1% | NCI-H522 lung 100% | A549/ATCC NSCLC 106% | 786-0 renal 102% | COLO 205 colon 97.8% | DU-145 prostate 111% | K-562 leukemia 108% | MALME-3M melanoma 85.7% | MDA-MB-231 breast 116% | RXF 393 renal 133% | SF-268 CNS 100% | SF-295 CNS 114% | SF-539 CNS 109% | UACC-257 melanoma 98.6% | M14 melanoma 112%

CC(C)C(=O)OCCOc1ccc(C(C)(C)C)cc1
inactive: NCI-H23 lung 103% | NCI-H226 lung 99.4% | NCI-H322M lung 101% | HOP-62 NSCLC 102% | NCI-H460 lung 102% | HOP-92 NSCLC 97.7% | NCI-H522 lung 84.8% | A549/ATCC NSCLC 88.4% | 786-0 renal 101% | COLO 205 colon 108% | DU-145 prostate 104% | K-562 leukemia 103% | MALME-3M melanoma 97.3% | MDA-MB-231 breast 90.5% | RXF 393 renal 109% | SF-268 CNS 96.1% | SF-295 CNS 99.3% | SF-539 CNS 99.5% | UACC-257 melanoma 87.7% | M14 melanoma 107%

CCCC1OC(c2ccco2)OCC1CC (stereo not given)
inactive: NCI-H23 lung 96.8% | NCI-H226 lung 111% | NCI-H322M lung 102% | HOP-62 NSCLC 105% | NCI-H460 lung 113% | HOP-92 NSCLC 105% | NCI-H522 lung 80.5% | A549/ATCC NSCLC 87.5% | 786-0 renal 105% | COLO 205 colon 106% | DU-145 prostate 104% | K-562 leukemia 105% | MALME-3M melanoma 118% | MDA-MB-231 breast 102% | RXF 393 renal 136% | SF-268 CNS 101% | SF-295 CNS 105% | SF-539 CNS 106% | UACC-257 melanoma 93.1% | M14 melanoma 102%
